Reference: PubChem BioAssay
Inconclusive results are not listed. The source made the active and inactive calls. Unless noted, the rule behind the calls is not given here.

Tests used:
[1] = yeast TOR pathway RPL19A-GFP modulators, primary screen, cell-based, S. cerevisiae, multiplex flow cytometry (AID 1862; in the data active = percent of DMSO control GFP below about 86%;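 note: lower values mimic rapamycin by blocking the RPL19A rise seen in DMSO cells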); conditions: S. cerevisiae RPL19A-GFP strain, flow cytometry fluorescence, 3 h; at 10 µM; stronger effect = lower value
[2] = modulators of MEP2-GFP levels in yeast, primary screen, S. cerevisiae, multiplex flow cytometry (AID 1867;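 active = GFP response, as percent of the DMSO control, above the screen-wide mean plus 3 SD, about 139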;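 note: median GFP channel fluorescence of barcode-gated MEP2-GFP cells measured by flow cytometry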); conditions: S. cerevisiae MEP2-GFP strain, 3 h, at 10 µM, stronger effect = higher value
[3] = modulators of CIT2-GFP expression in yeast, primary screen, S. cerevisiae, GFP fusion, multiplex flow cytometry (AID 1870;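 active = percent response above a set limit, the screen-wide mean plus 3 SD, cut at about 130% in these data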;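 note: barcoded CIT2-GFP strain pooled with four other GFP strains with rapamycin as positive control; median GFP fluorescence per well over plate mean of DMSO wells so 100% = DMSO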); conditions: 3 h, at 10 µM, stronger effect = higher value
[4] = modulators of LAP4-GFP expression in yeast, primary screen, S. cerevisiae, multiplex flow cytometry (AID 1873;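 active = GFP signal, as percent of the solvent control, above the screen mean plus 3 SD, about 149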); conditions: 3 h, at 10 µM, stronger effect = higher value
[5] = modulators of AGP1-GFP expression in yeast TOR pathway, primary screen, cell-based, multiplex flow cytometry, S. cerevisiae (AID 1887;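 active = GFP signal above the screen-wide mean plus 3 SD, that is over about 124.5% of the solvent control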;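 note: AGP1-GFP fusion strain of S. cerevisiae within a five-strain barcoded multiplex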); conditions: 3 h, at 10 µM, stronger effect = higher value
[6] = inhibitors of CD8+ T cell-vesicle binding, pilot screen, LFA-1/ICAM-1 modulator project, MLPCN validation set, flow cytometry (AID 2523;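 active = response below a set limit, under 55% cells CD8-positive and vesicle-bound, and CD8 cells' 90th-percentile brightness under 279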;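 for vesicle binding response: mean PE anti-B7-1 fluorescence of CD8+ cells relative to row control; 100% = QL9-loaded vesicles with DMSO vehicle in the same plate row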); conditions: 2C mouse CD8+ T cells, at 7 µM, stronger effect = lower value; double positive events: measured here: CD8+/vesicle+ event percentage
[7] = target: Integrin beta-1 (Homo sapiens) + Integrin alpha-4 (Homo sapiens) (UniProt P13612+P05556); test: inhibition of HUTS-21 binding to VLA-4, pilot screen, VLA-4 allosteric modulator project, U937 cells, HUTS-21 mAb, flow cytometry, validation set (AID 2674;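 active = inhibition above 50%, about 3 SD of the validation set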;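 note: antibody binding induced by the VLA-4 ligand LDV present at three times its Kd; 0% = LDV ligand with antibody and no compound and 100% = antibody without LDV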); conditions: HUTS-21 LIBS mAb binding, at 6.7 µM, stronger effect = higher value
[8] = superoxide lowering in aged yeast cells, pilot screen, validation compound set (AID 2706;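 active = superoxide response below 65% of plate, a cut near 3 SD across the whole screen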;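 note: yeast exposed to compound for one week at 30 degrees C before staining; 100% = mean of all compound wells on the same plate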); conditions: S. cerevisiae aging, superoxide DHE fluorescence; at 10 µM; stronger effect = lower value
[9] = target: Beta-adrenergic receptor kinase 1 (Homo sapiens) (UniProt P25098); test: GRK2 binders displacing RNA aptamer, biochemical, validation, human GRK2, bead flow cytometry (AID 488806;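 active = aptamer binding inhibition above 30%, about 3 SD of noise from non-fluorescent compounds; inactive = inhibition at or below 30%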); conditions: bead-bound GRK2, FAM-aptamer displacement, at 10 µM, stronger effect = higher value
Beta-adrenergic receptor kinase 1 (Homo sapiens), sequence (P25098 whole entry, looked up): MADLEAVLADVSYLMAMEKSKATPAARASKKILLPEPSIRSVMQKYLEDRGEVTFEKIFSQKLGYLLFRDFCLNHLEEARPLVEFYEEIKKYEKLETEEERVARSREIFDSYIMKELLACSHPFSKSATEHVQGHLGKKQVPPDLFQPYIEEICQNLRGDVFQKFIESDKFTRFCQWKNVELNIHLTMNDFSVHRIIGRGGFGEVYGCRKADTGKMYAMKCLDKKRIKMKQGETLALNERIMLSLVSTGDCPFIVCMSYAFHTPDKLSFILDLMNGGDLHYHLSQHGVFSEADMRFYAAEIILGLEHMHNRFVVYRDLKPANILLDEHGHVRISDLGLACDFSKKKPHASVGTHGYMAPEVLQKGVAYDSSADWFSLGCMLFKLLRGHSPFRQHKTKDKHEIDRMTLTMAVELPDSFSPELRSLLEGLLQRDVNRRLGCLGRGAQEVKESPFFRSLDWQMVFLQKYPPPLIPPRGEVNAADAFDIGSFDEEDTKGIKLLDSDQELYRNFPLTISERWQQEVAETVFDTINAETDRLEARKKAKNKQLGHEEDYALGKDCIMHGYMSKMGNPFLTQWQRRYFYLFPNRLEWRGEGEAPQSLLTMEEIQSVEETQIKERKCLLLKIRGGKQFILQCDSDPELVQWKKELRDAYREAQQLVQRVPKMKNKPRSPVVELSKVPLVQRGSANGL

[10] = target: Beta-2 adrenergic receptor (Homo sapiens) (UniProt P07550); test: beta2AR agonists driving receptor internalization, pilot screen, cell-based, FAP fluorogen, flow cytometry, validation set (AID 504459;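 active = percent response above 42, roughly 3 SD of non-fluorescent test compounds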;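 note: agonist-driven loss of surface beta2AR via internalization measured by FAP dye flow cytometry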); conditions: Am2.2-beta2AR cells, FAP surface receptor flow cytometry; at 10 µM; stronger effect = higher value
Beta-2 adrenergic receptor (Homo sapiens), sequence (P07550 whole entry, looked up): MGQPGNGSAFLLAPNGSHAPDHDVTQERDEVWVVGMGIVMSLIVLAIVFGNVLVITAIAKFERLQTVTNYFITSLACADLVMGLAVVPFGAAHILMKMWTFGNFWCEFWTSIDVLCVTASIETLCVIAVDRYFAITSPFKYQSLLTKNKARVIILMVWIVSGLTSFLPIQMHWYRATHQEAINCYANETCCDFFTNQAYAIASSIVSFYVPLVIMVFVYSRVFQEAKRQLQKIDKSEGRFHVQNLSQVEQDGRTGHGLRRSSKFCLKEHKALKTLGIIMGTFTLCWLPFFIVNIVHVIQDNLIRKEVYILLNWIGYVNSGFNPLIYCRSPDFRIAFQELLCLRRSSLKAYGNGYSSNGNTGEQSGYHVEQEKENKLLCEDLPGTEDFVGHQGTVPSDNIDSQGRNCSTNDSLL

[11] = target: AP-2 complex subunit beta (Homo sapiens) (UniProt P63010); test: inhibitors of arrestin peptide binding to AP2, pilot screen, biochemical, validation set, GST-AP2 beads, flow cytometry (AID 504541;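 active = inhibition above 54%, about 3 SD of non-fluorescent compounds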;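 note: AP2 carries R879A mutation and is captured from E. coli lysate; bead-bound FITC arrestin peptide fluorescence measuring arrestin peptide binding to AP2; 0% = DMSO wells and 100% = excess unlabeled arrestin peptide control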); conditions: FITC arrestin peptide, at 10 µM, stronger effect = higher value
AP-2 complex subunit beta (Homo sapiens), sequence (P63010 whole entry, looked up, one chain of several): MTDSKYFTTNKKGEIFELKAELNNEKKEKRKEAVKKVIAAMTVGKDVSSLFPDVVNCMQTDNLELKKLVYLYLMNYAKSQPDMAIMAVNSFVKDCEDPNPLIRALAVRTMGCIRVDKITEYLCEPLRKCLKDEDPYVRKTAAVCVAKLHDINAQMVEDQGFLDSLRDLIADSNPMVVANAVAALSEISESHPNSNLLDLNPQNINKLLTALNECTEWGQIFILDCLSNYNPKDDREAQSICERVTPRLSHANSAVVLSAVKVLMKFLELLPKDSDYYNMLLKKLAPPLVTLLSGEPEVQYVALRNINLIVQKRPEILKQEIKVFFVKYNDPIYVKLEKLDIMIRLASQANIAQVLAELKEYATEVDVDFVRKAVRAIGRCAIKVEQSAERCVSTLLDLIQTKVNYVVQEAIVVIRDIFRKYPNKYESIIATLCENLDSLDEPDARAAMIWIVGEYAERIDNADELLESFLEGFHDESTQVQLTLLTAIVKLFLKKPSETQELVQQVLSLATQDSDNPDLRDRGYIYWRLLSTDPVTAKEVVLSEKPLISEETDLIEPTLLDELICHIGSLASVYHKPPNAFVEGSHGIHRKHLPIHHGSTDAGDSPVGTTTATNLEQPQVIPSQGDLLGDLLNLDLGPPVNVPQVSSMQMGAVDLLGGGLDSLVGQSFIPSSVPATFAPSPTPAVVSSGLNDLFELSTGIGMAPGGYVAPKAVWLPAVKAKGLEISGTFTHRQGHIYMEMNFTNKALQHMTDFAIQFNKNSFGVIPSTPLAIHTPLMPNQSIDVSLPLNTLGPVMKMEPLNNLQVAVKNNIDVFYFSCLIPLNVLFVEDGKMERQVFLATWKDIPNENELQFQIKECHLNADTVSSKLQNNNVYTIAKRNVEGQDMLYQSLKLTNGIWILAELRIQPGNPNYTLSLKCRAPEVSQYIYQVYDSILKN

[12] = yeast V-ATPase proton transport modulators, S. cerevisiae, pHLuorin, HTS validation (AID 504600; in the data active = response above about 15%;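 note: plate controls were DMSO for no effect and reference compound for full effect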); conditions: S. cerevisiae pHLuorin cytosolic pH, at 10 µM, stronger effect = higher value
[13] = test system: anti-desmoglein-3 scFv antibody binding to human DSG3; test: inhibitors of anti-DSG3 scFv binding to DSG3, pilot screen, biochemical, validation compound set, bead-based, flow cytometry (AID 588368;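 active = binding below the plate cutoff, the plate median minus 3 SD, with a reading above zero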;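 note: signal is the median channel fluorescence of bead-bound GFP antibody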); conditions: Protein G beads, DSG3-Fc, scFv-GFP binding, at 10 µM, stronger effect = lower value
[14] = test system: Botulinum neurotoxin type F light chain protease (Clostridium botulinum); test: Botulinum neurotoxin type F light chain protease inhibition, multiplex microsphere flow cytometry, validation set (AID 588459); conditions: multiplex microsphere protease substrate cleavage assay, at 10 µM, stronger effect = higher value
[15] = target: Botulinum neurotoxin type A (Clostridium botulinum) (UniProt P0DPI0); test: BoNT/A light chain protease inhibitors, biochemical, multiplex microsphere flow cytometry, validation set (AID 588460); conditions: at 10 µM, stronger effect = higher value
Botulinum neurotoxin type A (Clostridium botulinum), sequence (P0DPI0 whole entry, looked up): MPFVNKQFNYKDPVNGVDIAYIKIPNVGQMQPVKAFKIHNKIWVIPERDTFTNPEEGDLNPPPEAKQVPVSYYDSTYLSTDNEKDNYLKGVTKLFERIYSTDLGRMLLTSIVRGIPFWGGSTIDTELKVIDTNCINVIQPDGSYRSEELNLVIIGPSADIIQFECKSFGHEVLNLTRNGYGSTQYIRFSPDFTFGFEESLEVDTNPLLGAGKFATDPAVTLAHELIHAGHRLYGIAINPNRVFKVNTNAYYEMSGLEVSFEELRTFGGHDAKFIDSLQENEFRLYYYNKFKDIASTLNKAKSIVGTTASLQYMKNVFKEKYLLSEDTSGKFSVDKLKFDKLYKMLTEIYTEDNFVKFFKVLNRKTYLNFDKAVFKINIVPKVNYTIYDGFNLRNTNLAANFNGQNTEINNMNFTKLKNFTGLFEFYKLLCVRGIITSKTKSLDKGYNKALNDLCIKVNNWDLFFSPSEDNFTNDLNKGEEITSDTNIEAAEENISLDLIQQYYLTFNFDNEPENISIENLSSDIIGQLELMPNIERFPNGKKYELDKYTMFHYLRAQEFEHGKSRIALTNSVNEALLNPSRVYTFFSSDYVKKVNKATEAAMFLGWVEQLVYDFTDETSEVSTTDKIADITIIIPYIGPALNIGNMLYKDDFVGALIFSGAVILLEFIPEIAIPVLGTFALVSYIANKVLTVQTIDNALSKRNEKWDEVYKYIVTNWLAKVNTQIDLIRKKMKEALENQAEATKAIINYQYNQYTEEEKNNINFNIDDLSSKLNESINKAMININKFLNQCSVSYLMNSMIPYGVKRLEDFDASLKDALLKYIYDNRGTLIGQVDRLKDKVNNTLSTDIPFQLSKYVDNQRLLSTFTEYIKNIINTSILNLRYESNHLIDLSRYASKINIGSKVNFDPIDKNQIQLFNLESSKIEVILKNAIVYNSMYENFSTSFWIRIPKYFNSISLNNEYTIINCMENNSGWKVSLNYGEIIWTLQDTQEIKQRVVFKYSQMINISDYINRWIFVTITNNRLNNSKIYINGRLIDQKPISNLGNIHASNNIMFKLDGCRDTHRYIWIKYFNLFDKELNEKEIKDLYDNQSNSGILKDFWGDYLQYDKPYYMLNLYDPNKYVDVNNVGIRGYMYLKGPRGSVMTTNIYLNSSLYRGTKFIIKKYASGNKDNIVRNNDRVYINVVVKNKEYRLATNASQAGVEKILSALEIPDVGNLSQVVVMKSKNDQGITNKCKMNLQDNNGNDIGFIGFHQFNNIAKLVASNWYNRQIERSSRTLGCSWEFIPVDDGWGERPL

[16] = target: Lethal factor (Bacillus anthracis) (UniProt P15917); test: Lethal factor protease inhibitors, Bacillus anthracis, multiplex microsphere cleavage assay, validation set (AID 588461); conditions: flow cytometry, at 10 µM, stronger effect = higher value
Lethal factor (Bacillus anthracis), sequence (P15917 whole entry, looked up): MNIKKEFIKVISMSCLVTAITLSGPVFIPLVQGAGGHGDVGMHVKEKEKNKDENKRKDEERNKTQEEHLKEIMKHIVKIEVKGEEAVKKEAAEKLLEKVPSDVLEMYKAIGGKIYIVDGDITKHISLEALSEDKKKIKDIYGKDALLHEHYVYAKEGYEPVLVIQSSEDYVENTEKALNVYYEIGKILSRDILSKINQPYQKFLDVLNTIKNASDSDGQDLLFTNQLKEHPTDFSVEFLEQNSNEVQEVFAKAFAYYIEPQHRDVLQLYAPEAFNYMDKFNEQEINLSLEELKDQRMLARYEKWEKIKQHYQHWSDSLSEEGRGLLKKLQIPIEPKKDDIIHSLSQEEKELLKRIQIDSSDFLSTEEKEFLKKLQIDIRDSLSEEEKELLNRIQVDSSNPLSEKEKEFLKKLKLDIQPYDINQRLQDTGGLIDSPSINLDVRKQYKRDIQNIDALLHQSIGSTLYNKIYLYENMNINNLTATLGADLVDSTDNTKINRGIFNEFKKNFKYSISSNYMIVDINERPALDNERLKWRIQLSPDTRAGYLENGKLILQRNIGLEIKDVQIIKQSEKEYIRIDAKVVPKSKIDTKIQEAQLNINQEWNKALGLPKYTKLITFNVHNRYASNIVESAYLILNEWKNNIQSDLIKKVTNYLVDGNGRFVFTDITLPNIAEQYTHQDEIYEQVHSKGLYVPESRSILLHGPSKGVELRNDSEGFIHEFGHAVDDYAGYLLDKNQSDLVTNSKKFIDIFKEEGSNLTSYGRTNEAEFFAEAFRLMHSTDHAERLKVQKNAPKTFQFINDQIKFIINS

[17] = inhibitors of fungal efflux pumps CDR1, CDR2, MDR1, pilot screen, validation compound set, multiplex, phenotypic (AID 588506;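 active = efflux inhibition above 0.42, the validation set average plus 4 SD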;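 note: Nile Red retained in cells so higher fluorescence means more efflux inhibition; 0 = negative control wells and 1 = enniatin B 25 µM full block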); conditions: S. cerevisiae pump-expressing triplex, Nile Red efflux flow cytometry; at 10 µM; stronger effect = higher value
[18] = target: ATP-binding cassette sub-family B member 6 (Homo sapiens) (UniProt Q9NP58); test: ABCB6 transporter inhibitors, pilot screen, K562-ABCB6 cells, flow cytometry, validation set (AID 588550;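 active = inhibition above the screen-wide mean plus 3 SD, about 51%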;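 note: 0% = DMSO wells and 100% = benzethonium chloride 70 µM positive control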); conditions: K562-ABCB6 porphyrin accumulation, 1 h, at 10 µM, stronger effect = higher value
ATP-binding cassette sub-family B member 6 (Homo sapiens), sequence (Q9NP58 whole entry, looked up): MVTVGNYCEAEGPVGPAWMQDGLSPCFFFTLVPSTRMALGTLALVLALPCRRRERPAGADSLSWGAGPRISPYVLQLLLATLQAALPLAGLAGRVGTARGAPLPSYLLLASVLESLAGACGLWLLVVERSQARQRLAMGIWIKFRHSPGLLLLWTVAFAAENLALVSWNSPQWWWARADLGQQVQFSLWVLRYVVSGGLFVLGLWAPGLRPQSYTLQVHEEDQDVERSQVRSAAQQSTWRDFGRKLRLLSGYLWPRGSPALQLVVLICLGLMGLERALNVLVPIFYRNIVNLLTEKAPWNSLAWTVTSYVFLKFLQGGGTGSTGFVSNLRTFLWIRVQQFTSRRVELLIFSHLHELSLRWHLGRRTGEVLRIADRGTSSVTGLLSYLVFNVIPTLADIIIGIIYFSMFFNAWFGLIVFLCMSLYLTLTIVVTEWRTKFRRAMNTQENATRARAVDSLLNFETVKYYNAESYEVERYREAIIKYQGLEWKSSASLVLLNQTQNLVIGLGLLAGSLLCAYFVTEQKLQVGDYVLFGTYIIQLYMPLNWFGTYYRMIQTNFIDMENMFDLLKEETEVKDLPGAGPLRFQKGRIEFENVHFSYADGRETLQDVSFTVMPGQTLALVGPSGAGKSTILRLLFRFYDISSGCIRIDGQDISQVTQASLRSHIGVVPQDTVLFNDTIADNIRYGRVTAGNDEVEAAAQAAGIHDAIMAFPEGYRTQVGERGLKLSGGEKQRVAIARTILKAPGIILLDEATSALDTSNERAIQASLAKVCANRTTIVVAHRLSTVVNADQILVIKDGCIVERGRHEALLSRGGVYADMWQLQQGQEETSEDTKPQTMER

[19] = promoters of myeloid differentiation in arrested cells, primary screen, cell-based, GFP/MAC1 double positive, flow cytometry, validation set (AID 588685;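 active = differentiation response of at least 50%, scaled between solvent and reference control, from cells with both markers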;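 note: compound exposure lasts four days before antibody staining and flow analysis; 0% = DMSO wells and 100% = 5 µM fulvestrant positive control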); conditions: ER-HoxA9 marrow cells, stronger effect = higher value

## CCC1(c2ccccc2)C(=O)N(COC)C(=O)N(COC)C1=O
[1]
  percent of DMSO control GFP: 102% (inactive)
[2]
  GFP response vs DMSO: 102% (inactive)
[3]
  percent response of DMSO control: 103% (inactive)
[4]
  GFP response vs DMSO: 112% (inactive)
[5]
  GFP response, % of DMSO: 112% (inactive)
[6]
  double positive events: 62.2%
  vesicle binding response: 148% (inactive)
[7]
  inhibition: 10.8% (inactive)
[8]
  superoxide response (% of plate): 109% (inactive)
[9]
  aptamer binding inhibition: 2% (inactive)
[10]
  response: -14.8% (inactive)
[11]
  inhibition: 10.8% (inactive)
[12]
  response: -4.18% (inactive)
[13]
  binding (% of control): 102% (inactive)
[14]
  inhibition: 2% (inactive)
[15]
  inhibition: -0.2% (inactive)
[16]
  inhibition: 0.4% (inactive)
[17]
  efflux inhibition (fraction of control): 0.12 (inactive)
[18]
  inhibition: 4% (inactive)
[19]
  differentiation response: 3.88% (inactive)

## CC[C@]12C=CCN3CCC4(c5cc(Br)c(OC)cc5N(C)C4[C@@](O)(C(=O)OC)[C@@H]1OC(C)=O)C32 (stereo not given in full)
[1]
  percent of DMSO control GFP: 88.9% (inactive)
[2]
  GFP response vs DMSO: 130% (inactive)
[3]
  percent response of DMSO control: 96.6% (inactive)
[4]
  GFP response vs DMSO: 84.2% (inactive)
[5]
  GFP response, % of DMSO: 90.5% (inactive)
[6]
  double positive events: 48.2%
  vesicle binding response: 18.6% (active)
[7]
  inhibition: 29.7% (inactive)
[8]
  superoxide response (% of plate): 95.7% (inactive)
[9]
  aptamer binding inhibition: 5% (inactive)
[10]
  response: -10.3% (inactive)
[11]
  inhibition: -7.24% (inactive)
[12]
  response: 5.2% (inactive)
[13]
  binding (% of control): 109% (inactive)
[14]
  inhibition: 2.5% (inactive)
[15]
  inhibition: 1.6% (inactive)
[16]
  inhibition: -5.6% (inactive)
[17]
  efflux inhibition (fraction of control): 0.23 (inactive)
[18]
  inhibition: 10% (inactive)
[19]
  differentiation response: 0% (inactive)

## C=C1CC[C@@]2(O)[C@H]3Cc4ccc(O)c5c4[C@@]2(CCN3CC2CC2)[C@H]1O5
[1]
  percent of DMSO control GFP: 107% (inactive)
[2]
  GFP response vs DMSO: 95.1% (inactive)
[3]
  percent response of DMSO control: 109% (inactive)
[4]
  GFP response vs DMSO: 90.1% (inactive)
[5]
  GFP response, % of DMSO: 102% (inactive)
[6]
  double positive events: 64.3%
  vesicle binding response: 1650% (inactive)
[7]
  inhibition: 14.1% (inactive)
[8]
  superoxide response (% of plate): 98.9% (inactive)
[9]
  aptamer binding inhibition: -2% (inactive)
[10]
  response: -8.78% (inactive)
[11]
  inhibition: -7.26% (inactive)
[12]
  response: 5.8% (inactive)
[13]
  binding (% of control): 99% (inactive)
[14]
  inhibition: 2.7% (inactive)
[15]
  inhibition: -0.2% (inactive)
[16]
  inhibition: 8.1% (inactive)
[17]
  efflux inhibition (fraction of control): -0.26 (inactive)
[18]
  inhibition: 13% (inactive)
[19]
  differentiation response: 10% (inactive)

## CC(C)CCC1(CN2CCCC2=O)C(=O)NC(=O)NC1=O
[1]
  percent of DMSO control GFP: 95.4% (inactive)
[2]
  GFP response vs DMSO: 105% (inactive)
[3]
  percent response of DMSO control: 86.3% (inactive)
[4]
  GFP response vs DMSO: 120% (inactive)
[5]
  GFP response, % of DMSO: 101% (inactive)
[6]
  double positive events: 58.9%
  vesicle binding response: 219% (inactive)
[7]
  inhibition: 0.94% (inactive)
[8]
  superoxide response (% of plate): 97.2% (inactive)
[9]
  aptamer binding inhibition: 1% (inactive)
[10]
  response: 5.39% (inactive)
[11]
  inhibition: -2.03% (inactive)
[12]
  response: -6.71% (inactive)
[13]
  binding (% of control): 98.4% (inactive)
[14]
  inhibition: 2.3% (inactive)
[15]
  inhibition: 0.7% (inactive)
[16]
  inhibition: -0.7% (inactive)
[17]
  efflux inhibition (fraction of control): 0.12 (inactive)
[18]
  inhibition: 5% (inactive)
[19]
  differentiation response: 45.6% (inactive)

## O=C1NC(=O)C2(Cc3ccccc3N3CCCC32)C(=O)N1c1ccc(Cl)cc1 (stereo not given)
[1]
  percent of DMSO control GFP: 106% (inactive)
[2]
  GFP response vs DMSO: 88.8% (inactive)
[3]
  percent response of DMSO control: 101% (inactive)
[4]
  GFP response vs DMSO: 93.3% (inactive)
[5]
  GFP response, % of DMSO: 97.5% (inactive)
[6]
  double positive events: 64.8%
  vesicle binding response: 186% (inactive)
[7]
  inhibition: 14.1% (inactive)
[8]
  superoxide response (% of plate): 104% (inactive)
[9]
  aptamer binding inhibition: 6% (inactive)
[10]
  response: -5.5% (inactive)
[11]
  inhibition: -2.86% (inactive)
[12]
  response: 0.31% (inactive)
[13]
  binding (% of control): 100% (inactive)
[14]
  inhibition: -0.7% (inactive)
[15]
  inhibition: 0.8% (inactive)
[16]
  inhibition: 0.9% (inactive)
[17]
  efflux inhibition (fraction of control): 0.24 (inactive)
[18]
  inhibition: 12% (inactive)
[19]
  differentiation response: 1.22% (inactive)

## CC(C)C(=O)Nc1ccc(S(=O)(=O)N2CC3CC(C2)c2cccc(=O)n2C3)cc1 (stereo not given)
[1]
  percent of DMSO control GFP: 97.4% (inactive)
[2]
  GFP response vs DMSO: 95.2% (inactive)
[3]
  percent response of DMSO control: 104% (inactive)
[4]
  GFP response vs DMSO: 86.3% (inactive)
[5]
  GFP response, % of DMSO: 93.1% (inactive)
[6]
  double positive events: 58.5%
  vesicle binding response: 184% (inactive)
[7]
  inhibition: -5.89% (inactive)
[8]
  superoxide response (% of plate): 106% (inactive)
[9]
  aptamer binding inhibition: 3% (inactive)
[10]
  response: -5.34% (inactive)
[11]
  inhibition: 10.6% (inactive)
[12]
  response: -0.52% (inactive)
[13]
  binding (% of control): 100% (inactive)
[14]
  inhibition: 4.8% (inactive)
[15]
  inhibition: 0.5% (inactive)
[16]
  inhibition: 0.3% (inactive)
[17]
  efflux inhibition (fraction of control): -0.24 (inactive)
[18]
  inhibition: 2% (inactive)
[19]
  differentiation response: 13.6% (inactive)

## c1ccc2c(c1)[nH]c1cnccc12
[1]
  percent of DMSO control GFP: 102% (inactive)
[2]
  GFP response vs DMSO: 97.2% (inactive)
[3]
  percent response of DMSO control: 104% (inactive)
[4]
  GFP response vs DMSO: 88.1% (inactive)
[5]
  GFP response, % of DMSO: 95.9% (inactive)
[6]
  double positive events: 62.8%
  vesicle binding response: 961% (inactive)
[7]
  inhibition: -18.1% (inactive)
[8]
  superoxide response (% of plate): 99.7% (inactive)
[9]
  aptamer binding inhibition: 0% (inactive)
[10]
  response: -10.7% (inactive)
[11]
  inhibition: -7.59% (inactive)
[12]
  response: -0.12% (inactive)
[13]
  binding (% of control): 96.1% (inactive)
[14]
  inhibition: 5.3% (inactive)
[15]
  inhibition: 2.5% (inactive)
[16]
  inhibition: -4.7% (inactive)
[17]
  efflux inhibition (fraction of control): 0.14 (inactive)
[18]
  inhibition: 0% (inactive)
[19]
  differentiation response: 2.2% (inactive)
